Laboratory results: PubChem BioAssay
The source made the active and inactive calls. Unless noted, no rule for the calls is given here.

Columns and labels:
[1] = A549 cell viability effects, profiling panel, calcein-AM fluorescence, 48 h, basal (AID 1162); conditions: higher = more signal; also: test concentration not given here
[2] = adipocyte viability effects, profiling panel, cell-based, 3T3-L1 adipocytes, calcein-AM fluorescence, 48 h, basal (AID 1163); conditions: 3T3-L1 adipocytes viability, higher = more signal; also: test concentration not given here
[3] = HepG2 cell viability effects, profiling panel, calcein-AM fluorescence, 48 h, basal (AID 1164); conditions: higher = more signal; also: test concentration not given here
[4] = MM1S cell viability effects, profiling panel, calcein-AM fluorescence, 48 h, basal (AID 1165); conditions: higher = more signal;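 also: viability of MM1S multiple myeloma cells under basal unstimulated conditions; test concentration not given here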
[5] = basal RPMI8226 viability, no added stimulus, profiling panel, cell-based, calcein-AM fluorescence, 48 h, PK04 Diversity Set (AID 1166); conditions: RPMI8226 myeloma viability, higher = more signal;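 also: cells grown under basal conditions without added stimulus; test concentration not given here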
[6] = basal HepG2 mitochondrial membrane potential changes, profiling panel, cell-based, JC-1 fluorescence, 24 h, 100 nL compound (AID 1167); conditions: higher = more signal; also: test concentration not given here
[7] = basal 3T3-L1 adipocyte mitochondrial potential changes, profiling panel, cell-based, JC-1 fluorescence, 3T3-L1 adipocytes, 24 h, 100 nL compound (AID 1168); conditions: JC-1 mitochondrial fluorescence, higher = more signal, called active from +8 up or from −8 down; also: test concentration not given here
[8] = basal RPMI8226 mitochondrial membrane potential changes, profiling panel, cell-based, JC-1 fluorescence, 24 h, 100 nL compound (AID 1169); conditions: RPMI8226 myeloma, JC-1 mitochondrial potential fluorescence, higher = more signal; also: test concentration not given here
[9] = basal MM1S mitochondrial membrane potential changes, profiling panel, cell-based, JC-1 fluorescence, 24 h, 100 nL compound (AID 1170); conditions: higher = more signal; also: test concentration not given here
[10] = A549 lung cancer cell viability effects, profiling panel, resazurin fluorescence, 24 h, PK04 Diversity Set (AID 1171); conditions: higher = more signal, called active from +8 up or from −8 down; also: test concentration not given here
[11] = HepG2 liver cancer cell viability effects, profiling panel, resazurin fluorescence, 24 h, PK04 Diversity Set (AID 1172); conditions: higher = more signal; also: test concentration not given here
[12] = basal S. cerevisiae growth modulation, no modifier, primary screen, OD600, strain BY4716, 24 h, basal condition (AID 1173); conditions: OD600, 24 h, higher = more signal, called active from +8 up or from −8 down
[13] = MM1S myeloma cell viability, profiling panel, resazurin fluorescence, basal, 24 h, PK04 Diversity Set (AID 1174); conditions: higher = more signal, called active from +8 up or from −8 down;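 also: MM1S multiple myeloma cell line; test concentration not given here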
[14] = biological target: Dihydroorotate dehydrogenase (quinone), mitochondrial (Plasmodium falciparum (isolate 3D7)) (UniProt Q08210); assay: PfDHODH enzyme inhibitors, primary screen, biochemical, C-terminal His tag, absorbance 600 nm (AID 1175); conditions: DCIP absorbance 600 nm, higher = more signal, called active from +8 up or from −8 down;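 also: recombinant parasite enzyme with a five histidine tag at its C terminus; test concentration not given here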
[15] = P. aeruginosa biofilm formation inhibitors, primary screen, strain PAO1, LB-PBS medium, absorbance 600 nm (AID 1176); also: test concentration not given here; conditions: P. aeruginosa PAO1 growth/biofilm, A600, 12 h; higher = more signal
[16] = S. cerevisiae RM11-1a growth modifiers, primary screen, strain RM11-1a, OD600, basal, 24 h (AID 1177); conditions: OD600, 24 h, higher = more signal, called active from +8 up or from −8 down;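 also: cultures grown under basal conditions with no added stressor; test concentration not given here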
[17] = E. coli acrAB mutant growth effects, primary screen, E. coli filamentation inducers, strain DRC39, OD650, 24 h (AID 1178); conditions: higher = more signal, called active from +8 up or from −8 down;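 also: growth measured as culture turbidity by optical density at 650 nm; test concentration not given here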
[18] = E. coli acrAB mutant growth effects, primary screen, E. coli filamentation inducers, strain DRC39, OD650, 48 h (AID 1179);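 also: screen aims at cell division blockers that make cells filament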; conditions: E. coli DRC39 delta-acrAB growth, higher = more signal, called active from +8 up or from −8 down
[19] = RPMI8226 myeloma cell viability, profiling panel, resazurin fluorescence, basal, 24 h, PK04 Diversity Set (AID 1180); conditions: higher = more signal;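 also: RPMI8826 multiple myeloma cell line at 5000 cells per well; test concentration not given here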
[20] = biological target: E3 ubiquitin-protein ligase XIAP (Homo sapiens) (UniProt P98170); assay: XIAP binders, primary screen, biophysical, small-molecule microarray, fluorescence 635 nm (AID 1181); conditions: small-molecule microarray binding, higher = more signal;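 also: score merges 667 nm emission and signal to noise over triplicate slides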
Sequence of E3 ubiquitin-protein ligase XIAP (Homo sapiens) (P98170 whole entry, looked up): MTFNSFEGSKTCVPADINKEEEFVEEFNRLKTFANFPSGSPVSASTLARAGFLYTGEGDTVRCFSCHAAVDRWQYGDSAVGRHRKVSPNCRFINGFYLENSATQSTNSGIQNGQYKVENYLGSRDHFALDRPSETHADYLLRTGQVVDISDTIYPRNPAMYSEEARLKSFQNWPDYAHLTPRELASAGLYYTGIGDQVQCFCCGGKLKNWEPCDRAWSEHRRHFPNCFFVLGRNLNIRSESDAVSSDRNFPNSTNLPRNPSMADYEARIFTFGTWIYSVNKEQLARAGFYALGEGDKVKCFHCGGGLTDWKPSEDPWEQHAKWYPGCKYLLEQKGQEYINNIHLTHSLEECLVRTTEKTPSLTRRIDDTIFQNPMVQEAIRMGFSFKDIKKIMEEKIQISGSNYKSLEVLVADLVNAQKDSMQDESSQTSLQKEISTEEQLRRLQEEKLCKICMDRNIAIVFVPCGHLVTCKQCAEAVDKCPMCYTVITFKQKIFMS

Sequence of Dihydroorotate dehydrogenase (quinone), mitochondrial (Plasmodium falciparum (isolate 3D7)) (Q08210 whole entry, looked up): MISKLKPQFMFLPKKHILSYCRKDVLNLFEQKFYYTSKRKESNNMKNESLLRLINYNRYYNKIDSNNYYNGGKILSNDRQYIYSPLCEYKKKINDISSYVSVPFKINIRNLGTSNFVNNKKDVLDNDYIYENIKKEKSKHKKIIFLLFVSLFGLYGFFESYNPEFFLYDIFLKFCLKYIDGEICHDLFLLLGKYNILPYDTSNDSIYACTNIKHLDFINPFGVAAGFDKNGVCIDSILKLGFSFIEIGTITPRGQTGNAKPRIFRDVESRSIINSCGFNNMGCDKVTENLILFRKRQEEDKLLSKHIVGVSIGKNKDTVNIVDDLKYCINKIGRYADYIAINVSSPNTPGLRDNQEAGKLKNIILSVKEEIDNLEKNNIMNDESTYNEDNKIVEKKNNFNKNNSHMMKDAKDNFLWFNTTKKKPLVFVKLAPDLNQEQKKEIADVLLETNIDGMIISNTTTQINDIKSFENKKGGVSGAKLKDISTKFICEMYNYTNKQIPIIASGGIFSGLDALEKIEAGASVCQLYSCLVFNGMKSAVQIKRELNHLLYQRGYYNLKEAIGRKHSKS

Compound	z-score [1]	z-score [2]	z-score [3]	z-score [4]	z-score [5]	z-score [6]	z-score [7]	z-score [8]	z-score [9]	z-score [10]	z-score [11]	z-score [12]	z-score [13]	composite z-score [14]	z-score [15]	z-score [16]	z-score [17]	z-score [18]	z-score [19]	composite z-score [20]
COC(=O)[C@@]1(Cc2ccc(OC)cc2)[C@H]2c3cc(C(=O)N4CCCC4)n(CCN4CCOCC4)c3C[C@H]2CN1C(=O)c1ccccc1	-1.35	0.077	0.707	0.847	-1.16	2.52	0.642 (inactive)	0.28	-0.936	0.0452 (inactive)	0.142	0.642 (inactive)	-0.0281 (inactive)	-1.33 (inactive)	0.231 (inactive)	0.48 (inactive)	0.0378 (inactive)	0.484 (inactive)	0.639	0.0305
NC(=O)NCC#Cc1ccc2c(c1)[C@]1(C(=O)N2)[C@H](C(=O)NC[C@H](O)c2ccccc2)[C@H]2C(=O)O[C@H](c3ccccc3)[C@H](c3ccccc3)N2[C@@H]1c1ccccc1OCCO	-0.321	1.02	-0.252	0.325	-0.636	-1.64	1.34 (inactive)	-0.0808	-1.01	1.02 (inactive)	0.217	0.328 (inactive)	0.56 (inactive)	0.833 (inactive)	1.08 (inactive)	0.915 (inactive)	1.01 (inactive)	0.0227 (inactive)	0.225	0.0864
COCCn1c(C(=O)N2CCCC2)cc2c1C[C@H]1CN(C(=O)c3ccccc3)[C@@](Cc3ccc(OC)cc3)(C(=O)OC)[C@@H]21	0.476	0.238	1.35	0.776	0.426	2.71	0.0944 (inactive)	0.00347	-0.828	-0.253 (inactive)	-0.818	-0.35 (inactive)	-0.716 (inactive)	-1.79 (inactive)	0.576 (inactive)	-0.944 (inactive)	-0.0628 (inactive)	0.763 (inactive)	-0.939	0.232
CC(C)[Si]1(C(C)C)O[C@@H](c2ccccc2)c2cc(-c3ccc(-c4ccc(Cl)c(Cl)c4)o3)nc(CCc3ccccc3)c21	-0.516	-0.694	0.433	-3.02	-3.72	-1.95	-1.72 (inactive)	-0.965	-1.91	-0.748 (inactive)	-0.662	-3.29 (inactive)	-0.701 (inactive)	-0.231 (inactive)	0.726 (inactive)	0.144 (inactive)	0.231 (inactive)	-0.0564 (inactive)	-0.622	-0.27
COc1ccccc1CN1C(=O)c2ccccc2[C@](Cc2ccccc2I)(C(=O)NCc2ccccc2)[C@@H]1c1ccc(CO)cc1	0.049	0.218	-0.733	-0.325	-1.92	0.37	0.368 (inactive)	-0.0456	-0.318	-0.5 (inactive)	-0.583	0.511 (inactive)	-1.05 (inactive)	-0.141 (inactive)	0.0993 (inactive)	-0.283 (inactive)	-0.331 (inactive)	0.363 (inactive)	-1.12	-0.16
C=CCNC(=O)[C@@H]1[C@H]2C(=O)O[C@H](c3ccccc3)[C@H](c3ccccc3)N2[C@H](c2ccccc2OCCO)[C@@]12C(=O)N(C(=O)OCCOC)c1ccc(C#CCC(C(=O)OC)C(=O)OC)cc12	0.136	-0.609	-0.592	-0.794	-1.57	0.408	0.618 (inactive)	-0.802	-1.35	1.31 (inactive)	0.865	2.2 (inactive)	-1.69 (inactive)	-2.24 (inactive)	3.54 (inactive)	1.62 (inactive)	0.275 (inactive)	-0.418 (inactive)	-0.11	0.666
NC(=O)[C@@]1(CCS(=O)(=O)c2ccccc2)N=C(c2ccc(OCCCO)cc2)O[C@H]1c1ccccc1	-0.291	0.957	-1.94	0.614	-1.13	-0.209	-0.219 (inactive)	0.634	-0.659	0.798 (inactive)	-0.0687	-1.38 (inactive)	0.837 (inactive)	-0.319 (inactive)	-0.73 (inactive)	-0.832 (inactive)	0.818 (inactive)	0.565 (inactive)	0.429	0.0097
[N-]=[N+]=NCc1ccccc1[C@@H]1OC(c2ccc(OCCCO)cc2)=N[C@]1(Cc1ccccc1)C(=O)O	0.211	0.333	0.865	0.229	-0.767	-0.00992	-1.01 (inactive)	-0.0434	-0.969	0.45 (inactive)	1.18	-3.03 (inactive)	0.615 (inactive)	-0.101 (inactive)	0.466 (inactive)	0.703 (inactive)	0.305 (inactive)	-0.108 (inactive)	0.469	-0.0731
COc1ccc([Si](C)(C)[C@@H]2[C@@H](CCn3cc([C@H](O)c4ccccc4)nn3)O[C@]3(C(=O)N(C)c4ccccc43)[C@H]2C)cc1	-0.536	1.27	-1.01	-2.69	-3.85	0.988	-0.42 (inactive)	-0.866	-0.252	-1.89 (inactive)	-1.46	-0.397 (inactive)	-2.34 (inactive)	0.283 (inactive)	0.119 (inactive)	1.04 (inactive)	-0.834 (inactive)	-1.33 (inactive)	-1.81	-0.0272
